High-throughput results from PubChem.
A selection: hits, their analogues and other compounds. The true share with any hit is near 11%.
USP30 block – inhibitors of human USP30 deubiquitinase; Q70CQ3; purified USP30, Ub-rhodamine cleavage fluorescence; inhibition, % at 25 µM; actives 5.3% (n = 47,000)
Target sequence (Q70CQ3 whole entry, looked up): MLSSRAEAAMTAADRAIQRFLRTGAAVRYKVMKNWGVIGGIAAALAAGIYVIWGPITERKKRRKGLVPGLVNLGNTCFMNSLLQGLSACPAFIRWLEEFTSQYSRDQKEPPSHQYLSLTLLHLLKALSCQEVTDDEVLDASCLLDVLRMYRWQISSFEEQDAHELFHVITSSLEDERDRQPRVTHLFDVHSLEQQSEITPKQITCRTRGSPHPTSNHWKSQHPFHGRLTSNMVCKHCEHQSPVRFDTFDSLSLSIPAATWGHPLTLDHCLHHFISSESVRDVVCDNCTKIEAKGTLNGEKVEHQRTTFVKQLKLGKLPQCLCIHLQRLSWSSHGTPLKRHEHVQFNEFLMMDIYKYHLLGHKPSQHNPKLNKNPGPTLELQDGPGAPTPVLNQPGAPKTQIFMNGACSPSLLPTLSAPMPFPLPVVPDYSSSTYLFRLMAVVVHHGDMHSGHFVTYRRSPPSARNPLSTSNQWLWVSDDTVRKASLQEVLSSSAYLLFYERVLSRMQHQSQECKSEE
USP17 inh – human USP17-like deubiquitinase inhibition; A8MUK1; purified USP17, Ub-rhodamine cleavage fluorescence, 3 h; inhibition, % at 50 µM; actives 6.5% (n = 47,000)
USP28 inh – blocks human USP28 ubiquitin-rhodamine cleavage | actives 3% (n = 47,000) | purified USP28, Ub-rhodamine cleavage fluorescence, 30 min | inhibition, % at 25 µM | Q96RU2
* hit, by the source's call; . = not tested or not shown. Rule as the data show it: active = inhibition above about 30%; inactive = the rest.

SMILES	USP30 block	USP17 inh	USP28 inh
CCOc1ccc2c(c1)c(=O)c(C(=O)c1ccc(F)cc1)cn2CC(=O)Nc1ccccc1	0.0	4.1	-1.4
COc1ccccc1NC(=O)C1CCCN(S(=O)(=O)N2CCOCC2)C1 (stereo not drawn)	11.8	7.0	3.5
Cc1cccc(Nc2nc(C)cc(=O)n2CC(=O)Nc2ccccc2)c1	30.3*	20.0	6.6
O=C(Cn1c(=O)n(Cc2ccc(C(=O)NCc3ccco3)cc2)c(=O)c2ccccc21)Nc1ccc2c(c1)OCCO2	48.0*	80.9*	58.1*
CCC(C)c1ccccc1NC(=O)c1cccc(OCc2c(C)noc2C)c1 (stereo not drawn)	22.6	11.0	26.8
COc1ccc(-c2ccc3nnc(SCC(=O)NCC4CCCO4)n3n2)cc1 (stereo not drawn)	22.4	.	4.4
CC(c1ccccc1)N1CN(C2CCN(C(=O)CC(C)(C)C)CC2)CC1=O (stereo not drawn)	-2.3	-11.4	-3.4
Cc1cc(Nc2ccc(Cl)cc2)n2nc(-c3cccnc3)nc2n1	13.1	12.0	4.0
Cc1sc(NC(=O)Cn2nnc3ccccc32)nc1-c1ccc2c(c1)CCN2C(=O)c1ccccc1F	3.3	14.4	-3.8
COc1ccc(-n2cnnc2SCC(=O)c2cc(C)n(CC3COc4ccccc4O3)c2C)cc1 (stereo not drawn)	-109.5	-8.1	-30.0
CCc1ccc(N2C(=O)c3ccccc3C2C(=O)NCc2ccccc2OC)cc1 (stereo not drawn)	63.1*	67.6*	22.5
O=C(Nc1nc2c(ccc3ccccc32)s1)c1cccc(Br)c1	65.2*	47.0*	12.7
COc1cc(Cl)c(C)cc1NC(=O)Cn1c(=O)n(CC(=O)NCc2ccco2)c(=O)c2ccccc21	28.3	49.8*	38.5*
O=C(Cc1c(F)cccc1Cl)Nc1ccc2c(c1)OCO2	-3.3	23.6	10.4
Cc1ccc(C(=O)N2CCc3cc4ccccc4nc32)cc1	0.0	-2.8	0.5
O=C(CSc1ncnc2c1nnn2-c1ccc(F)cc1)NCc1ccc2c(c1)OCO2	-10.0	-1.2	-0.4
CC1CCCN1C(=O)c1ccn(-c2ccc3ccc(-c4ccccc4)cn23)n1 (stereo not drawn)	-497.7	-76.9	-132.5
O=C(CCc1nnc2ccc(N3CCCCC3)nn12)N1CCN(C(=O)c2ccco2)CC1	-9.3	-2.0	-2.9
NC(=O)C1CN(C(=O)c2cccc(Cc3cccc(F)c3)n2)C1	10.6	3.9	11.1
O=C(Nc1cccc(-c2ccc(N3CCCC3)nn2)c1)c1c(F)cccc1F	2.1	31.2*	22.2
CCCN1CCN(C(=O)Cn2c(C)ccc(NC(=O)c3ccccc3)c2=O)CC1	-2.8	-9.3	-11.9
CN1[C@@H](CCC(=O)N2CCN(c3ccccn3)CC2)CNC(=O)[C@@H]2[C@H]1CCN2Cc1ccc(O)cc1	46.1*	-25.3	56.4*
O=C(NCc1nc(-c2ccc3c(c2)ncn3C2CCCC2)no1)c1cccs1	-243.1	1.2	-33.6
CC1(C)Oc2ccc(O)cc2CC1O (stereo not drawn)	-16.6	-30.2	-6.9
c1ccc(-c2n[nH]c(C3CCCN3C3CCOCC3)n2)cc1 (stereo not drawn)	-33.3	-7.4	-9.3
SMILES	USP30 block	USP17 inh	USP28 inh
Cc1cc(-c2ccn[nH]2)nc(C2CCN(S(=O)(=O)N(C)C)CC2)n1	22.2	6.5	9.0
O=C(Nc1ccc(F)cc1)c1ccc(N2CCCCS2(=O)=O)cc1Cl	-1.2	18.0	19.1
COc1cccc2c(=O)n(CC(=O)NCc3ccc4c(c3)OCO4)ccc12	0.2	-0.9	-2.6
O=C(Cn1nc(C2CC2)cc1C(=O)N1CCCC1)Nc1ccccc1Cl	10.5	-5.6	-6.2
O=C(CC1C(=O)N(C2CCCC2)c2nc3ccccc3n21)Nc1ccccc1C(F)(F)F (stereo not drawn)	22.7	34.2*	0.3
Cc1ccc(NC(=O)Cn2cc(C(=O)c3ccccc3)c(=O)c3cc(C)ccc32)cc1	12.0	19.9	7.4
CN[C@H]1CC2(CCN(C(=O)CCCn3cccn3)CC2)OC[C@]1(C)O	19.2	0.1	79.2*
Cc1cccc2sc(NC(=O)c3ccncc3)nc12	-123.2	-4.3	-39.2
CCC1CN(S(=O)(=O)c2ccc3c(c2)NC(=O)CCS3)c2cc(C)ccc2O1 (stereo not drawn)	43.4*	19.6	13.3
O=C1c2ccccc2S(=O)(=O)N1Cc1ccc2nsnc2c1	22.8	4.4	35.3*
Cc1ccc(NC(=O)c2cc(C(C)C)on2)cc1C	15.3	17.2	42.3*
Cc1ccc(C)c(NS(=O)(=O)c2cc(-c3cnc(C4CC4)o3)ccc2C)c1	-1.7	51.9*	-4.5
COc1cc2oc(=O)c(CC(=O)N[C@@H](Cc3c[nH]c4ccccc34)C(=O)O)c(C)c2cc1OC	-3.6	.	-3.1
CC1(c2ccc3c(c2)CCC3)NC(=O)N(Cc2cc(=O)n3ccsc3n2)C1=O (stereo not drawn)	-31.0	33.3*	7.1
O=C(CCc1nnc2n(Cc3ccccc3)c(=O)c3ccccc3n12)NCc1ccc2c(c1)OCO2	14.2	39.2*	2.4
COc1c(C(CC(C)C)OC(C)=O)ccc(Oc2c(O)cc(C)cc2C=O)c1C(=O)O (stereo not drawn)	-20.6	35.1*	23.0
Cc1ccc(S(=O)(=O)N2CCN(CC(=O)Nc3ccc4[nH]c(=O)[nH]c4c3)CC2)cc1	10.7	-5.2	3.5
O=C(NCCc1ccncc1)c1nc2c(s1)CCCN2C(=O)C1CC1	-21.9	-36.1	0.5
COc1cccc(NC(=O)CNc2cc(C)nc3nc(-c4cccnc4)nn23)c1	-85.1	-36.0	-28.4
COc1ccc(NC(=O)Cn2c(=O)n(CC(=O)NCc3ccc(C)cc3)c(=O)c3sccc32)cc1OC	75.3*	71.3*	70.4*
CCOC(=O)c1c(NCCO)c2ccccc2[nH]c1=O	3.8	5.8	-1.0
FC(F)(F)c1cc(C(F)(F)F)c2sc(Nc3ccccc3)nc2n1	12.1	4.5	20.0
CCCn1nnc2cc(-c3noc(CNC(=O)c4cccs4)n3)ccc21	15.2	33.3*	15.6
CCN1CCC2(CN(CC(C)C)CC23CCN(S(=O)(=O)c2ccccc2)CC3)C1=O (stereo not drawn)	20.8	7.2	9.4
Cc1ncccc1C(=O)N1CCC2(CC1)CO[C@@H]1c3cc(Cl)ccc3OC(C)(C)[C@H]1C2	11.2	-1.6	3.7
SMILES	USP30 block	USP17 inh	USP28 inh
CC1(C(=O)NC2CCCC2)CCC(=O)N1Cc1ccc(Cl)cc1 (stereo not drawn)	-20.0	1.7	-4.9
Cc1ccc(C(=O)N2CCCCC2c2nncn2CC2CC2)cn1 (stereo not drawn)	21.5	17.7	15.8
O=S(=O)(Nc1ccccc1Cl)c1ccc(N2CCCCS2(=O)=O)cc1	6.4	-3.2	-3.2
Cn1cc(C2CCCCCN2C(=O)c2cccs2)cn1 (stereo not drawn)	.	4.2	.
Cc1nc(C2CN(Cc3ncc(C(C)C)o3)CCO2)n[nH]1 (stereo not drawn)	9.8	-8.8	-3.9
CC(CCc1ccccc1)NC(=O)c1nc(CS(=O)(=O)c2ccccc2)no1 (stereo not drawn)	0.5	-4.2	-1.5
O=C(O)CCC(=O)Nc1ccc(OC(F)(F)F)cc1	-0.1	5.4	-1.3
